For orientation: AC50 means the midpoint of the concentration-response curve, whichever way the signal moves.

Each structure is given as a SMILES string. Records with an inconclusive call do not appear. Calls of active or inactive are those of the source. Rule for the calls: active = hit-call score of the fitted dose curve at least 0.9, where 1 is the maximum; inconclusive = response in the unintended direction; inactive = score below 0.9.

Our source for the AC50 and outcome values is PubChem BioAssay (EPA / NIEHS).

Assay [1] deals with Androgen Receptor/SRC-1 Co-activator, AR (gene 367) (UniProt P10275). As to the kind of experiment: OT_AR_ARSRC1_0480: Odyssey Thera (OT) 8-hour HEK293T Protein-Complementation Assay for Androgen Receptor/SRC-1 Co-activator (AID 2283354).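 Note: hits raise the complementation signal above DMSO so AC50 marks enhancers.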 Put shortly: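 Split-Venus PCA, stable HEK293T, AR/SRC-1 fusions; 8 h exposure. Readout: 488nm N/C fluorescence ratio, ≥400 cells/image; fitted upward vs DMSO baseline.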

The target in assay [2] is Estrogen receptor beta (Homo sapiens) (UniProt Q92731). Nature of the assay: OT_ER_ERbERb_0480: Odyssey Thera (OT) 8-hour HEK293T Protein-Complementation Assay for Estrogen Receptor-beta/-beta Homodimer (AID 2283357).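 Note: active means signal gain over DMSO baseline.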 Summed up:
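Homodimerization of ER-beta LBD measured by protein-fragment complementation in HEK293T; 8 h dosing; fixed, Draq5 counterstain; fluorescence intensity gain over DMSO baseline, positive fitting direction; laser scanning cytometry.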

The target of assay [3] is human Thyroid Receptor Alpha (TRa), THRA (gene 7067) (UniProt P10827). As to the kind of experiment: NVS_NR_hTRa_Antagonist: NovaScreen (NVS) Nuclear Receptor Binding Assay for human Thyroid Receptor Alpha Antagonism (TRa) (AID 2283362).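 Note: activity is loss of signal relative to DMSO baseline.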 Summed up: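 Actives from a duplicate 25 uM single-point screen were retested in concentration series. The cell-free antagonist-format binding assay was read by AlphaLISA chemiluminescence at 1 h, scored as signal loss relative to DMSO.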

Assay [4] addresses Glucocorticoid receptor (Homo sapiens) (UniProt P04150). As to the kind of experiment: NVS_NR_hGR: NovaScreen (NVS) Nuclear Receptor Binding Assay for human Glucocorticoid Receptor (GR) (AID 2283363).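 For AC50: activity is loss of specific radioligand binding signal relative to DMSO.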 Put shortly: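 Filter scintillation readout of tritiated/iodinated radioligand displaced by test chemical; cell-free extracted protein; 16 h. DMSO = negative control/baseline. Duplicate single-point 25 uM screen, then concentration-response on actives.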

The target in assay [5] is Estrogen receptor (Homo sapiens) + Estrogen receptor beta (Homo sapiens) (UniProt P03372+Q92731). As to the kind of experiment: OT_ER_ERaERb_1440: Odyssey Thera (OT) 24-hour HEK293T Protein-Complementation Assay for Estrogen Receptor-alpha/-beta Homodimer (AID 2283356).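 Note: heteromer of ER alpha and ER beta binding domains; hits raise reporter fluorescence and both agonists and antagonists give an increase.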 Put shortly:
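Fragment complementation between ER alpha (310-547) and ER beta (263-489) ligand-binding domains in HEK293T cells; signal read 24 h post-dosing by laser scanning cytometer. Gain of fluorescence relative to DMSO fitted.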

Assay [6] deals with Nuclear receptor subfamily 1 group I member 2 (Homo sapiens) (UniProt O75469). Nature of the assay: NVS_NR_hPXR: NovaScreen (NVS) Nuclear Receptor Binding Assay for human Pregnane X Receptor (PXR) (AID 2283365).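 Note: a drop in FRET signal versus DMSO baseline means the compound binds.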 Put shortly: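 Human PXR binding measured by TR-FRET in a cell-free format, 2 h exposure. Single-concentration duplicates at 25 uM preceded concentration-response retests of actives; endpoint fitted positively relative to DMSO, loss of signal indicating binding.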

Assay [7] deals with rat Mineralocorticoid Receptor (MR), Nr3c2 (gene 25672) (UniProt P22199). As to the kind of experiment: NVS_NR_rMR: NovaScreen (NVS) Nuclear Receptor Binding Assay for rat Mineralocorticoid Receptor (MR) (AID 2283355). Put shortly:
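Radioligand displacement, scintillation readout; tissue source adrenalectomized rat brain supernatant. Read 24 h post-dose. Screened in duplicate at 25 uM, DMSO negative control, controls on every plate; actives re-run in concentration series.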

Assay [8] deals with PGR (gene 5241) (UniProt P06401). Nature of the assay: NVS_NR_hPR: NovaScreen (NVS) Nuclear Receptor Binding Assay for human Progestron Receptor (PR) (AID 2283360).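 Note: active means loss of bound radioligand signal versus DMSO baseline.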 Summed up:
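Cell-free radioligand binding using receptor protein extracted from T47D cells, read by scintillation counting 18 hours after dosing. Loss of signal relative to DMSO baseline indicates displacement; primary screen single concentration 25 uM in duplicate, actives followed in concentration series.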

Assay [9] has as its target Retinoic acid receptor alpha (Homo sapiens) (UniProt P10276). As to the kind of experiment: NVS_NR_hRARa_Agonist: NovaScreen (NVS) Nuclear Receptor Binding Assay for human Retinoic Acid Alpha Receptor Agonism (RAR) (AID 2283361). Summed up: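 TR-FRET signal, 2 h post-dosing; cell-free extracted protein; DMSO = baseline, positive fitting direction; 25 uM single-point duplicate, then concentration series for actives.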

The target is the same in assay [10]. As to the kind of experiment: NVS_NR_hRAR_Antagonist: NovaScreen (NVS) Nuclear Receptor Binding Assay for human Retinoic Acid Alpha Receptor Antagonism (RAR) (AID 2283358). Summed up: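 Read-out: time-resolved FRET binding signal, 2 h post-dose, cell-free extracted protein. Antagonism scored as signal loss versus DMSO negative control. Primary single-concentration screen at 25 uM in duplicate; concentration series for actives.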

Estrogen receptor (Homo sapiens) + Estrogen receptor beta (Homo sapiens), sequence (P03372 whole entry, looked up, the tested form may be a part): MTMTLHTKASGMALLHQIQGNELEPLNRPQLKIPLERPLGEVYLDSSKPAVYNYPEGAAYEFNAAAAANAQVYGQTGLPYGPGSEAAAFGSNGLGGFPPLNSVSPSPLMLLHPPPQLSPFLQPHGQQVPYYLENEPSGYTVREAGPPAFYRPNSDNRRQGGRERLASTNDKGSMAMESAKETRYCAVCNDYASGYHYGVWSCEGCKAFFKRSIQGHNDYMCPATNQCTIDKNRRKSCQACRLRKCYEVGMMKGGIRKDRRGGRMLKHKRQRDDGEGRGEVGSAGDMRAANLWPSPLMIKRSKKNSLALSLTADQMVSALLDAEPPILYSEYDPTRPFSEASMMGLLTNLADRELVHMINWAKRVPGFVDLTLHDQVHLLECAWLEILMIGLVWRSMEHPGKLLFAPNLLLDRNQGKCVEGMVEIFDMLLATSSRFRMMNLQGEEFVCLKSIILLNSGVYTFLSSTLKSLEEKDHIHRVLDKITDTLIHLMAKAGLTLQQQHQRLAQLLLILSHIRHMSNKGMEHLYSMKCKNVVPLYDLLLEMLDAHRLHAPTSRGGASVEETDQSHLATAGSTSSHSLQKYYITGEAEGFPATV
Estrogen receptor (Homo sapiens) + Estrogen receptor beta (Homo sapiens), sequence (Q92731 whole entry, looked up, the tested form may be a part): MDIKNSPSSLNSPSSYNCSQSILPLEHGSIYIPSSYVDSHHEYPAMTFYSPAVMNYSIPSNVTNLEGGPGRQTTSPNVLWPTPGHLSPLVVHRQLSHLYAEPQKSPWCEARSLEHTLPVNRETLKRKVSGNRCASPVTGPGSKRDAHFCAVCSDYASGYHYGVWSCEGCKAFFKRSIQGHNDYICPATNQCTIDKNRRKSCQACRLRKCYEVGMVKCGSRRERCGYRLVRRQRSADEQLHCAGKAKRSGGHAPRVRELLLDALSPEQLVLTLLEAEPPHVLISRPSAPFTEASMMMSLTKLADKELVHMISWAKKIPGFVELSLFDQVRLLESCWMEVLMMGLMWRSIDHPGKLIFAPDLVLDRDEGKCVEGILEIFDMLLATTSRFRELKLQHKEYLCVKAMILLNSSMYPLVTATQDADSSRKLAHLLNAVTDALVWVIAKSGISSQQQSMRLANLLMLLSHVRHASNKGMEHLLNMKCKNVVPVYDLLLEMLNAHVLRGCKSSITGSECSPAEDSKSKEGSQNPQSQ
Androgen Receptor/SRC-1 Co-activator, AR (gene 367), sequence (P10275 whole entry, looked up, the tested form may be a part): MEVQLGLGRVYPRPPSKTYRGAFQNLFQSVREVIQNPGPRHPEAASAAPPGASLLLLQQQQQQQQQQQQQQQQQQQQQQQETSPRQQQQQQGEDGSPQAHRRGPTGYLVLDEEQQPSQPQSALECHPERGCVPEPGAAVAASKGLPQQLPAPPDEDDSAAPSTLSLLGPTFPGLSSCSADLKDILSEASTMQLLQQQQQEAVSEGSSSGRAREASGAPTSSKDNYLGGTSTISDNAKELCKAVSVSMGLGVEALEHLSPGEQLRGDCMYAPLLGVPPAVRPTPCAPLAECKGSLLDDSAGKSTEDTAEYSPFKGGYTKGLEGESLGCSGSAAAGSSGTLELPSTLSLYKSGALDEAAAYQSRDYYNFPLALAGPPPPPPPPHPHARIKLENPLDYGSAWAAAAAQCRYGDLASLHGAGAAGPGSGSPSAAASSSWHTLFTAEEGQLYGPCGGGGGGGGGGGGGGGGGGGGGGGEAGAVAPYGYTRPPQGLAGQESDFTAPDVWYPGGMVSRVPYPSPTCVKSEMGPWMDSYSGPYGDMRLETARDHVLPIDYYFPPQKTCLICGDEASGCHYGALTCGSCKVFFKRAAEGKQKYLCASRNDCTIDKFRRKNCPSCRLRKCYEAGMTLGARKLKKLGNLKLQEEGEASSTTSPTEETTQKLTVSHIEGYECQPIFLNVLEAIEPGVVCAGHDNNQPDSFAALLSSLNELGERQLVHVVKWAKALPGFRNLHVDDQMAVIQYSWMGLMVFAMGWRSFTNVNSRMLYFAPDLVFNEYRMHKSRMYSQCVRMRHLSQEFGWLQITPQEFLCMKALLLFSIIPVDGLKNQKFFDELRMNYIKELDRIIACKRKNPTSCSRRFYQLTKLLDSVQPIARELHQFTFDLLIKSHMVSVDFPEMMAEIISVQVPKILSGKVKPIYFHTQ
human Thyroid Receptor Alpha (TRa), THRA (gene 7067), sequence (P10827 whole entry, looked up): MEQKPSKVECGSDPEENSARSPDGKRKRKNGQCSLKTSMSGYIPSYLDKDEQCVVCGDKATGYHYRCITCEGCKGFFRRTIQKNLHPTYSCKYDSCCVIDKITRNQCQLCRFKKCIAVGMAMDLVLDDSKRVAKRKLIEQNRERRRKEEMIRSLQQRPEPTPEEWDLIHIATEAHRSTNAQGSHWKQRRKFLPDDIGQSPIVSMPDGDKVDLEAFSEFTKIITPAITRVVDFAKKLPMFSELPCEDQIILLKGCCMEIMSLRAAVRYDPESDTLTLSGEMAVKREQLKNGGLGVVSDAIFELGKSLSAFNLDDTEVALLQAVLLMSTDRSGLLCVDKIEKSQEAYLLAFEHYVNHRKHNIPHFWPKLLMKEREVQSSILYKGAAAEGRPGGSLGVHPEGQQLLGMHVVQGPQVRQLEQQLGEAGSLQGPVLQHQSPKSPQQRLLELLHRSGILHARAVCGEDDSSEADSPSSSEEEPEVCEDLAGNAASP
Retinoic acid receptor alpha (Homo sapiens), sequence (P10276 whole entry, looked up): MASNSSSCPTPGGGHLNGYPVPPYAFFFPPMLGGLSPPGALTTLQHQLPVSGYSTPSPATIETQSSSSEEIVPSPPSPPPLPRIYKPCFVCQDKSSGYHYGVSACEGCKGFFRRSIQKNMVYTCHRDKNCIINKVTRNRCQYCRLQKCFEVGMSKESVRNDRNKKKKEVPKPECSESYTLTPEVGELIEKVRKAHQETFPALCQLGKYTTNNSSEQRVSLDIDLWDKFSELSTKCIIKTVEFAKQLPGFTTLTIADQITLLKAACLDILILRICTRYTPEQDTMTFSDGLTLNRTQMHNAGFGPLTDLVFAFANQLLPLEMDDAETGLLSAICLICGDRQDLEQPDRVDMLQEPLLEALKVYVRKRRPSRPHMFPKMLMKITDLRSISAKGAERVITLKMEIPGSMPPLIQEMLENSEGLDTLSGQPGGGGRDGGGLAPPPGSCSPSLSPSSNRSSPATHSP
Glucocorticoid receptor (Homo sapiens), sequence (P04150 whole entry, looked up): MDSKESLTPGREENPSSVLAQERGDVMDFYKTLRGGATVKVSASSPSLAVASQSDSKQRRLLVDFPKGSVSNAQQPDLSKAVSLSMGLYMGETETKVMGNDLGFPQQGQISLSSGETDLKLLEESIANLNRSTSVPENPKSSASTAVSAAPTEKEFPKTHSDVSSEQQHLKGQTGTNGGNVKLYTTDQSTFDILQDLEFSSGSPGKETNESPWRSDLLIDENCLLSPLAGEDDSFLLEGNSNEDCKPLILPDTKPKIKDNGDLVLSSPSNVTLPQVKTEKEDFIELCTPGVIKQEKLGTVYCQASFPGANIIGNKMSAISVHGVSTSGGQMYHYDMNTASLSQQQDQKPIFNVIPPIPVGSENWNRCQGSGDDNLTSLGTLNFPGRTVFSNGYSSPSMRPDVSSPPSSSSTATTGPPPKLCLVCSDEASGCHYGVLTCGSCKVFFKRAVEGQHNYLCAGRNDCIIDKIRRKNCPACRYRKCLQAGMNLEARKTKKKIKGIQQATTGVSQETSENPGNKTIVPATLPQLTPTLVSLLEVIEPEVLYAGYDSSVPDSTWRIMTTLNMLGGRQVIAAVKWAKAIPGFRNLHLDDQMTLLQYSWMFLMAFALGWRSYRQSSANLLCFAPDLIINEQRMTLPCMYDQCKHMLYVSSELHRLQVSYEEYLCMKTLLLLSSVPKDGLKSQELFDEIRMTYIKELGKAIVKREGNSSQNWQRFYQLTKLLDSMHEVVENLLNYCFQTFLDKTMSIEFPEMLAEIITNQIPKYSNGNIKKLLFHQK
Nuclear receptor subfamily 1 group I member 2 (Homo sapiens), sequence (O75469 whole entry, looked up): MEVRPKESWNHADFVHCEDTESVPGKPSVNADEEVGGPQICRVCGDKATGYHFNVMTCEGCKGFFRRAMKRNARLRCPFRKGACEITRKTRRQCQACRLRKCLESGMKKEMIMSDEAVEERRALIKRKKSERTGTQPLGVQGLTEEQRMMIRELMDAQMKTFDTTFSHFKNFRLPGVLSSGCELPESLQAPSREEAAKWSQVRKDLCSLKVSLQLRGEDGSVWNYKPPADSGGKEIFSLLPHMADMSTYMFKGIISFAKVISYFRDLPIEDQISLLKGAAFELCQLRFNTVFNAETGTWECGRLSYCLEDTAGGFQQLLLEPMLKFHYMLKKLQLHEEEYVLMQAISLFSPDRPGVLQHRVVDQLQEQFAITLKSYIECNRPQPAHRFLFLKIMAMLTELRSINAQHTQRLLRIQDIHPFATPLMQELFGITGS
Estrogen receptor beta (Homo sapiens), sequence (Q92731 whole entry, looked up, the tested form may be a part): as the sequence (Q92731 whole entry, looked up, the tested form may be a part) above

Regarding `CNS(=O)(=O)c1cc(C(=O)N2CCC(CCN3C4CCC3CC(n3c(C)nc5ccccc53)C4)(c3cccc(F)c3)CC2)c(Cl)cc1F` (configuration not stated), in assay [1], the AC50 was 32 µM (active). Further, the outcome in [2] and in assay [3] was inactive.

As for `CCCCCCc1ccc(O)cc1O`, the AC50 is 77.9 µM (active) in assay [1] and 33.7 µM (active) in assay [4].

In the case of `CCCN(C1CCN(C(=O)C2CCNCC2)CC1)[C@@H]1CCc2ccc(OC)cc2C1`, the call in assay [1] and in [2] was inactive.

Turning to `O=C(NS(=O)(=O)/C=C/c1ccccc1)c1ccc(F)cc1Cl`, the outcome in assay [5] was inactive.

As for `COc1cccc(-c2ccc(/C=C\CN3CCCCCC3)cc2Cl)c1`, the concentration at half-maximal activity (AC50) in assay [5] was 10.7 µM (active). In addition, the molecule was classed as inactive in [2], in [3] and in assay [6].

On to `Cc1ccc(N)cc1O`, for which the result in assay [5], in [2] and in assay [6] was inactive.

On to `Oc1ccc2c(c1)-c1ccccc1C2`, for which the AC50 in assay [1] is 50 µM (active); in [2], 12.7 µM (active); in assay [8], 9.66 µM (active). The call in [7] and in assay [4] was inactive.

As to `C=CC(=C)CCC=C(C)C`, the outcome in assay [5] and in [2] was inactive.

For `CCC(C)(C)C(=O)O[C@H]1C[C@@H](C)C=C2C=C[C@H](C)[C@H](CC[C@@H]3C[C@@H](O)CC(=O)O3)[C@H]21`, the result in assay [5] and in [2] was inactive. Also, the AC50 in assay [4] was 14.5 µM (active).

For the molecule `CC(C)=CCCC(C)=CC=O`, the outcome in [5] and in assay [2] was inactive.

As to `CCCCC(CC)COC(=O)c1ccc(C(=O)OCC(CC)CCCC)cc1` (configuration not stated), the outcome in [1] was inactive.

For the molecule `COC(=O)CC(=O)OC`, the outcome in [5] and in assay [8] was inactive.

Regarding `COC(=O)c1c(Cl)c(Cl)c(C(=O)OC)c(Cl)c1Cl`, the AC50 in assay [5] and in assay [2] was 50 µM (active) each time.

`CC[C@H]1CC[C@H](NCc2cc3c(cc2OC)[C@H]2C[C@H]2C(=O)N3C)[C@H](c2ccccc2)N1`: the outcome in assay [5], in [2] and in assay [9] was inactive.

For the molecule `O=C(CCCCCCCCc1cccnc1)N1CCC(C=C(c2ccccc2)c2ccccc2)CC1`, the molecule was called inactive in [1], in assay [2] and in [10].

`C=CCCCCCCCCC(=O)O`: the outcome in assay [5], in assay [2] and in assay [6] was inactive.

In the case of `Nc1nc2ncc(CNc3ccc(C(=O)N[C@@H](CCC(=O)O)C(=O)O)cc3)nc2c(=O)[nH]1`, the molecule was classed as inactive in assay [1] and in [2]. Besides, in assay [9], the AC50 was 15.8 µM (active).

As to `COc1ccc2sc(C(=O)Nc3nnn[nH]3)c(OC(C)C)c2c1`, the result in assay [5], in assay [2] and in assay [4] was inactive.

Take `CC[C@H](C)C(=O)O[C@H]1C[C@@H](C)C=C2C=C[C@H](C)[C@H](CC[C@@H]3C[C@@H](O)CC(=O)O3)[C@H]21`: the result in assay [5] and in [2] was inactive.

In the case of `Fc1ccccc1[C@@H](F)COC1CCC(Nc2ncnc3[nH]ncc23)CC1` (some centres not stated), the AC50 in assay [1] is 50 µM (active). Further, the molecule was classed as inactive in assay [2].

In the case of `CCCCCCCCO`, the result in assay [5] and in assay [2] was inactive.

As to `O=C1OC(=O)C2C3C=CC(C3)C12` (configuration not stated), in [10], the call was inactive.

`O=C(O)c1cccc(Oc2ccccc2)c1`: the call in assay [10] was inactive.

With `Cc1[nH]cnc1C[C@H]1CCc2c(C)c3ccccc3n2C1=O`, in assay [3], the molecule was called inactive.

`On1ccccc1=S`: the AC50 in assay [3] was 9.11 µM (active).
